In PubChem BioAssay:

Tests used:
[1] = tested on: Human papillomavirus type 1a protein E7 (residues 44-93); assay: small molecules binding HPV E7 44-93 – biochemical, small-molecule microarray, residues 44-93, 635 nm fluorescence, primary screen (AID 1108); settings: fluorescence 635 nm, higher = more signal;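 note: E7 fragment applied at 1 µg/mL in TBST for 1 h at 4 C; score combines spot fluorescence with its signal to noise ratio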
[2] = hepatitis C replication reporter changes, two-sided – Huh7 cells, luciferase reporter, HCV replication inhibitor project, primary screen (AID 1109); settings: Huh7 HCV replicon luciferase reporter, 48 h; higher = more signal;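 note: huh7 hepatoma cells harbouring a luciferase neomycin HCV replicon reporter; luciferase luminescence as measure of HCV replicon replication; test concentration not given here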
[3] = biological target: Left-right determination factor 2 (Homo sapiens) (UniProt O00292); assay: small molecules binding LEFTY2 protein – biochemical, small-molecule microarray, 635 nm fluorescence scan, primary screen (AID 1110); settings: higher = more signal
[4] = biological target: Calmodulin-1 (Homo sapiens) (UniProt P0DP23); assay: small molecules binding calmodulin-1 with EGTA – biochemical, small-molecule microarray, Cy5-labelled CALM1, profiling panel (AID 1111); settings: Cy5-CALM1 binding fluorescence, higher = more signal;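 note: labelled calmodulin applied in Tris saline Tween buffer holding calcium plus EGTA and DTT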
[5] = biological target: Calmodulin-1 (Homo sapiens) (UniProt P0DP23); assay: small molecules binding Ca-loaded calmodulin-1 – biochemical, small-molecule microarray, Cy5-labelled CALM1, plus calcium, artefact control for SMM control-protein annotation, profiling panel (AID 1112); settings: Cy5-CALM1 binding fluorescence, higher = more signal;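 note: score merges spot fluorescence with signal to noise from triplicate slides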
[6] = probe aWnt5a binding to arrayed compounds – biochemical, biotinylated probe, 635/667 nm fluorescence, primary screen (AID 1113); settings: small-molecule microarray, higher = more signal;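 note: score merges 667 nm fluorescence intensity with signal-to-noise per printed feature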
[7] = probe aShh binding to arrayed compounds – biochemical, biotinylated probe, 635/667 nm fluorescence, primary screen (AID 1114); settings: small-molecule microarray, higher = more signal;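 note: probe is biotin-labelled aShh protein from a stem cell growth factor screen; measures binding of labelled protein to compounds printed on the slide; score merges feature fluorescence at 667 nm with signal-to-noise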
[8] = probe aNog binding to arrayed compounds – biochemical, biotinylated probe, 635/667 nm fluorescence, primary screen (AID 1115); settings: small-molecule microarray, higher = more signal;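 note: probe is biotinylated aNog protein used at 0.15 µg/mL for 1 h at 4 C; z-score combines 667 nm fluorescence of each spot with its signal to noise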
[9] = biological target: Torsin-1A-interacting protein 1 (Homo sapiens) (UniProt Q5JTV8); assay: compound microarray binding of lysate hLAP1 – cell lysate, small-molecule microarray, COS7 lysate, 635/667 nm fluorescence, primary screen (AID 1116); settings: 635 nm fluorescence, higher = more signal
[10] = biological target: Alpha-bungarotoxin (Bungarus multicinctus) (UniProt P60615); assay: compounds binding labelled alpha-BTX control protein – biochemical, small-molecule microarray, Alexa647 label, 635/667 nm fluorescence, artefact control for SMM control protein annotation, profiling panel (AID 1117); settings: alpha-BTX-A647 binding fluorescence, higher = more signal
Sequence of Alpha-bungarotoxin (Bungarus multicinctus) (P60615 whole entry, looked up): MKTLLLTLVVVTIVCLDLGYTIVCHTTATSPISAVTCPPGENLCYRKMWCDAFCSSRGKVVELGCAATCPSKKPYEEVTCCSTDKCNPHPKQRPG

Sequence of Left-right determination factor 2 (Homo sapiens) (O00292 whole entry, looked up): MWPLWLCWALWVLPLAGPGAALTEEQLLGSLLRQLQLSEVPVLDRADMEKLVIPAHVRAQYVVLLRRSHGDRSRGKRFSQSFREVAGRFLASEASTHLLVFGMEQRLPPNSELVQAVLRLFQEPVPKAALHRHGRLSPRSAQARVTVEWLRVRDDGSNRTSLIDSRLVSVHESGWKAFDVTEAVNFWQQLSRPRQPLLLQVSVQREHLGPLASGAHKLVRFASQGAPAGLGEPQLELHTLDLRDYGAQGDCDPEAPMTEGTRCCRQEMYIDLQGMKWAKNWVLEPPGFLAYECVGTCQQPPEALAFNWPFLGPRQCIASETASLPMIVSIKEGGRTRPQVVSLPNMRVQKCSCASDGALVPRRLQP
Sequence of Torsin-1A-interacting protein 1 (Homo sapiens) (Q5JTV8 whole entry, looked up): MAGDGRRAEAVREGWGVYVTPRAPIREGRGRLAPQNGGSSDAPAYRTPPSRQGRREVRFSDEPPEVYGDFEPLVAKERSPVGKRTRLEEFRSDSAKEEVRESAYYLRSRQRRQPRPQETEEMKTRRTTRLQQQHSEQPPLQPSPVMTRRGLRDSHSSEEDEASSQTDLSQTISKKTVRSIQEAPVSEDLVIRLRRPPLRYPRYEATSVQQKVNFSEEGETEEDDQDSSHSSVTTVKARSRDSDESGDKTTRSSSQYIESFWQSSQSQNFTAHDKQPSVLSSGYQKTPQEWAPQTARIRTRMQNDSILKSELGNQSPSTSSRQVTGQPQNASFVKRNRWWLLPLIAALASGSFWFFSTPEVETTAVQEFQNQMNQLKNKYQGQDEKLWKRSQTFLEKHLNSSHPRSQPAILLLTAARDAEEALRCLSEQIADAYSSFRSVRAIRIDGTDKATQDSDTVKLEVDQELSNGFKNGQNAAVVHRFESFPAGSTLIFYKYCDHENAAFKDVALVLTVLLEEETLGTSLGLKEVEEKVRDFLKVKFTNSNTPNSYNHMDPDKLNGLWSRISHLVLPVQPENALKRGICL

| SMILES | composite z-score [1] | z-score [2] | composite z-score [3] | composite z-score [4] | composite z-score [5] | composite z-score [6] | composite z-score [7] | composite z-score [8] | composite z-score [9] | composite z-score [10] |
| --- | --- | --- | --- | --- | --- | --- | --- | --- | --- | --- |
| COc1ccc(C(O)C2C=CC3C(=O)N(C)C(=O)C3N2Nc2ccccc2)cc1 (stereo not given) | 1.22 | -1.14 | -0.132 | 0.675 | 0.283 | 0.0792 | 0.462 | 1.76 | 0.916 | 1.38 |
| COC(=O)[C@@]1(Cc2ccc(F)cc2)[C@H]2c3cc(C(=O)N(C)C)n(Cc4ccsc4Br)c3C[C@H]2CN1C(=O)c1ccccc1 | -0.468 | -0.787 | 0.648 | 2.16 | 0.981 | 1.37 | 2.15 | -0.0209 | 1.53 | 0.427 |
| C=CCOC(=O)[C@H]1[C@@H]2C(=O)O[C@@H](c3ccccc3)[C@@H](c3ccccc3)N2[C@@H](c2ccc(OCCOC(=O)[C@@H]3C[C@@H]4C(=O)N[C@@H](Cc5ccccc5)C(=O)N4[C@@H]3c3ccc(O)cc3)cc2)[C@]12C(=O)Nc1ccc(I)cc12 | 1.27 | -1.64 | 0.898 | 0.367 | 0.242 | -0.152 | -0.154 | -0.432 | -0.164 | 0.875 |
| COc1cccc(C)c1NC(=O)O[C@H]1[C@H](OC(=O)Nc2ccccc2-c2ccccc2)[C@@H](OC(=O)Nc2ccccc2-c2ccccc2)[C@@H](OC)O[C@@H]1CO | 1.52 | -3.72 | 0.49 | 1.75 | -0.136 | -0.0325 | -0.0211 | 1.08 | 0.809 | 0.949 |
| C=CCNC(=O)[C@@H]1[C@H]2C(=O)O[C@H](c3ccccc3)[C@H](c3ccccc3)N2[C@H](c2ccc(O)cc2)[C@@]12C(=O)N(C(=O)OCCOC)c1ccc(C#CCC(C(=O)OC)C(=O)OC)cc12 | 1.39 | -0.598 | 0.434 | 0.635 | 0.0394 | -0.001 | 0.151 | -0.1 | 1.42 | 1.11 |
| COc1ccc([Si](C)(C)[C@@H]2[C@@H](CC(=O)N3CCC[C@H]3CO)O[C@]3(C(=O)N(Cc4cccc(N5C(=O)c6cccc7cccc5c67)c4)c4ccccc43)[C@H]2C)cc1 | 1.29 | -2.11 | 0.456 | 1.15 | -0.226 | -0.108 | -0.0793 | -0.458 | 2.23 | 0.669 |
| O=C1C2C=CC(C(O)c3ccccn3)N(Nc3ccc([N+](=O)[O-])cc3)C2C(=O)N1c1ccccc1 (stereo not given) | 0.0529 | -0.35 | 0.335 | 2.02 | 0.897 | -0.0799 | 0.184 | 0.479 | 0.958 | 1.11 |
| C=C(COC)C(=O)CC[C@H](OC(C)=O)c1ccccc1OCCO | 0.0337 | -1.94 | -0.0181 | -0.714 | -1.1 | -0.15 | -0.223 | -0.397 | 1.59 | -0.15 |
| COc1ccc(C#Cc2ccc3c(c2)[C@]2(C(=O)N3)[C@H](c3ccccc3OCCO)N3[C@H](c4ccccc4)[C@H](c4ccccc4)OC(=O)[C@H]3[C@@H]2C(=O)NC[C@H](O)c2ccccc2)cc1 | 1.32 | -2.93 | 1.02 | 1.11 | -0.127 | -0.0846 | -0.16 | -0.479 | 1.01 | 1.26 |
| COC(=O)C(CC#Cc1ccc2c(c1)[C@]1(C(=O)N2)[C@H](C(=O)N2CCN(c3ncccn3)CC2)[C@H]2C(=O)O[C@H](c3ccccc3)[C@H](c3ccccc3)N2[C@@H]1c1ccc(O)cc1)C(=O)OC | 0.335 | -1.66 | 0.813 | 2.18 | 1.36 | 0.436 | 0.87 | 1.16 | 2.45 | 2.29 |
| CC(C)N1C(=O)[C@@]2(Cc3ccccc31)c1ccccc1C(=O)N(Cc1ccccc1C(F)(F)F)[C@H]2c1ccc(CO)cc1 | 0.845 | -0.329 | -0.0311 | -0.157 | -0.0481 | 0.0607 | -0.09 | -0.0247 | 0.289 | -0.0261 |
| C=C(C(=O)CC[C@@H](OC(=O)c1ccccc1-c1ccccc1C(=O)O)c1ccc(CO)o1)C(C)C | 0.476 | -1.53 | 0.367 | -0.236 | -0.86 | -0.118 | -0.349 | -0.295 | 1.27 | 0.101 |
| Cc1ccc(S(=O)(=O)N2[C@@H](c3ccccc3)C(C(=O)O)=CC[C@H]2c2ccc(F)cc2)cc1 | 1.46 | -0.547 | -1.25 | -0.599 | -0.388 | 0.108 | -0.291 | 0.325 | 1.94 | 1.18 |
| O=C(NCC(F)(F)F)[C@@H]1c2ccccc2C(=O)N(Cc2cc(C(F)(F)F)cc(C(F)(F)F)c2)[C@H]1c1ccc(CO)cc1 | 0.236 | -1.04 | -0.244 | -0.0722 | 0.122 | 0.0377 | -0.0035 | -0.103 | 0.653 | 0.0956 |
| COC(=O)[C@H]1N=C(c2ccc(OCCCO)cc2)O[C@H]1c1ccccc1N=[N+]=[N-] | 1.05 | -1.78 | -0.223 | 0.203 | 0.28 | 0.16 | 0.468 | 1.29 | 0.451 | 1.08 |
| CC(C)Cc1ccc(CN2CC[C@@H](NC(=O)c3ccccc3)C2)cc1 | -0.979 | -4.02 | 0.0756 | -0.816 | -0.524 | -0.159 | -0.345 | -0.367 | 0.367 | 1.01 |
| CCCCCN1CC=CC23O[C@@H]4/C=C\CCCOC(=O)C4[C@H]2C(=O)N(CCO)[C@@H]3C1=O (stereo not given in full) | 1.45 | 0.548 | -0.155 | -0.173 | 0.463 | -0.13 | -0.0709 | -0.191 | 0.162 | 0.227 |
| COC(=O)c1c2oc(c1C(=O)OC)C(=O)N[C@H](Cc1ccccc1)Cn1cc(nn1)C1(CCCCC1)NC(=O)N[C@H](CO)CC2 | -1.21 | 0.0733 | -0.161 | -0.311 | -0.0933 | -0.105 | 0.0639 | 0.0119 | 0.459 | 2.39 |
| COC(=O)[C@H](Cc1ccccc1)N1CC(C)(OC)O[C@@H](Cc2ccccc2)[C@H]1/C=C/C1CC1 (stereo not given in full) | 0.208 | -1.84 | -0.17 | -0.0441 | -0.233 | -0.0239 | -0.198 | 0.0299 | 0.726 | 0.2 |
| CCCNC(=O)[C@@]1(Sc2ccc(C)cc2)CC(=O)N(Cc2cc(C(F)(F)F)cc(C(F)(F)F)c2)[C@@H]1c1ccc(CO)cc1 | 0.156 | -1.83 | -0.272 | -0.159 | 0.441 | -0.0944 | -0.291 | -0.164 | 0.443 | 0.0468 |
| Cc1ccc(S[C@]2(C(=O)NCc3ccccc3)CC(=O)N(Cc3ccccc3Cl)[C@@H]2c2ccc(CO)cc2)cc1 | -0.0153 | -2.79 | -1.76 | -0.272 | 0.273 | -0.19 | 0.0858 | 0.308 | -0.0706 | -0.619 |
